Records with an inconclusive call do not appear. The source made the active and inactive calls. The call rests on the fitted dose curve; in most records, active means well fitted curve in the direction sought with a large enough effect; inconclusive means small, poorly fitted or top-dose-only effect, or another doubt; inactive means no such curve, though single readings can be large; an effect the other way counts as inactive or inconclusive.
Columns and labels:
[1] = qHTS of pediatric cancer cell lines to identify multiple opportunities for drug repurposing: Confirmatory screen for BT-37 cells (AID 1347117); further: potency means the concentration at half of the fitted maximal effect;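 further: viability measured after 48 h of compound exposure; nearly all actives have a fitted effect of over 55% in size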
Outline: (§1)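 Cells (500-1,000/well) rested 5 h, then received compounds for 48 h; metabolically active cells were measured by CellTiter-Glo luminescence. Final concentrations spanned up to 46 µM (MIPE, 11-point) or 0.59 nM-46 µM (NPC, 8-point) in primary screens, 11-point in follow-ups.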

[2] = qHTS of pediatric cancer cell lines to identify multiple opportunities for drug repurposing: Confirmatory screen for U-2 OS cells (AID 1347122); further: nearly all actives have a fitted effect of over 65% in size; further: potency means the concentration at half of the fitted maximal effect
Outline: as §1

[3] = qHTS of pediatric cancer cell lines to identify multiple opportunities for drug repurposing: Confirmatory screen for Rh41 cells (AID 1347123); further: nearly all actives have a fitted effect of over 60% in size; further: potency means the concentration at half of the fitted maximal effect
Outline: as §1

[4] = qHTS of pediatric cancer cell lines to identify multiple opportunities for drug repurposing: Confirmatory screen for RD cells (AID 1347124);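 further: cells exposed to compound for 48 h before viability readout; nearly all actives have a fitted effect of over 65% in size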; further: potency means the concentration at half of the fitted maximal effect
Outline: as §1

[5] = qHTS of pediatric cancer cell lines to identify multiple opportunities for drug repurposing: Confirmatory screen for Rh18 cells (AID 1347125); further: nearly all actives have a fitted effect of over 55% in size; further: potency means the concentration at half of the fitted maximal effect
Outline: as §1

[6] = qHTS of pediatric cancer cell lines to identify multiple opportunities for drug repurposing: Confirmatory screen for Rh30 cells (AID 1347126); further: nearly all actives have a fitted effect of over 55% in size; further: potency means the concentration at half of the fitted maximal effect
Outline: as §1

[7] = qHTS of pediatric cancer cell lines to identify multiple opportunities for drug repurposing: Confirmatory screen for Saos-2 cells (AID 1347127); further: nearly all actives have a fitted effect of over 60% in size; further: potency means the concentration at half of the fitted maximal effect
Outline: as §1

[8] = qHTS of pediatric cancer cell lines to identify multiple opportunities for drug repurposing: Confirmatory screen for OHS-50 cells (AID 1347128);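 further: compound exposure lasted 48 h at 37 degrees C; nearly all actives have a fitted effect of over 55% in size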; further: potency means the concentration at half of the fitted maximal effect
Outline: as §1

[9] = qHTS of pediatric cancer cell lines to identify multiple opportunities for drug repurposing: Confirmatory screen for SK-N-SH cells (AID 1347129);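 further: cells exposed to compound for 48 h before viability read; nearly all actives have a fitted effect of over 60% in size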; further: potency means the concentration at half of the fitted maximal effect
Outline: as §1

[10] = biological target: N-terminal Xaa-Pro-Lys N-methyltransferase 1 (Homo sapiens) (UniProt Q9BV86); assay: qHTS Assay for Inhibitors of N-terminal methyltransferase 1 (NTMT1): LOPAC validation of the NTMT1 SAHH-coupled ThioGlo3 Assay (AID 1347143);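 further: SAH from peptide methylation measured as thiol fluorescence via SAHH coupling and ThioGlo3; on the % scale 0 is the no-effect control and ±100 the full control effect; nearly all actives have a fitted effect of over 70% in size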
Sequence of N-terminal Xaa-Pro-Lys N-methyltransferase 1 (Homo sapiens) (Q9BV86 whole entry, looked up): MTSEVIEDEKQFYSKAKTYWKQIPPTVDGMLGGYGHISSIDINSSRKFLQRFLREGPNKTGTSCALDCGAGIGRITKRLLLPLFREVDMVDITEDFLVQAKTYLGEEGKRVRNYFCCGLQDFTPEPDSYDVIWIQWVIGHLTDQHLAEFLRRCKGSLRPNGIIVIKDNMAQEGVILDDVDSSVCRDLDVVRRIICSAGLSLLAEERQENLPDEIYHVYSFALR
Outline: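 Inhibition of NTMT1 methylation of peptide SPKRIA is followed by converting SAH with SAHH and labelling the released thiol with ThioGlo3. Plates are read at 340/450nm before and 30 min after reagent addition, both at room temperature.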

[11] = test system: Zika virus NS2B-NS3 protease (unlinked); assay: Optimization of GU AMC qHTS for Zika virus inhibitors: Unlinked NS2B-NS3 protease assay (AID 1347151); further: nearly all actives have a fitted effect of over 80% in size; further: potency means the concentration at half of the fitted maximal effect;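 on activity change, negative = inhibition: series mostly up to about 52 µM; 0% = no-inhibitor control and -100% = no-enzyme control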
Outline: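 Percent inhibition is derived from the 15-min change in AMC fluorescence, normalized against no-inhibitor and no-enzyme controls, then fitted to a 4-parameter Hill curve. Aprotinin was the intraplate control.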

[12] = test system: Zika virus NS2B-NS3 protease; assay: Primary screen GU AMC qHTS for Zika virus inhibitors (AID 1347154);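 further: 0% = no-inhibitor control and -100% = no-enzyme control; nearly all actives have a fitted effect of over 70% in size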
Outline: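 Fluorogenic AMC-substrate cleavage by noncovalent NS2B-NS3 protease complex (25 nM, pH 8.0 Tris buffer with Tween 20) followed for 15 minutes at room temperature (~20% conversion). Percent inhibition from ex340/em450 signal change, fitted by 4-parameter Hill equation.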

[13] = qHTS of pediatric cancer cell lines to identify multiple opportunities for drug repurposing: Confirmatory screen for TC32 cells (AID 1347118);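 further: cells exposed to compound for 48 h before the read; nearly all actives have a fitted effect of over 65% in size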; further: potency means the concentration at half of the fitted maximal effect
Outline: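 Luminescent CellTiter-Glo read-out of metabolically active TC32 cells after 48 h compound exposure. Primary: MIPE 11-point, 0.78 nM–46 µM; NPC 8-point, 0.59 nM–46 µM. Confirmatory: 11-point dilutions.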

[14] = test system: Zika virus NS2B-NS3 protease (linked construct); assay: Primary screen NINDS Rhodamine qHTS for Zika virus inhibitors (AID 1347160); further: nearly all actives have a fitted effect of over 55% in size; on activity change, negative = inhibition: on the % scale 0 is the no-effect control and ±100 the full control effect
Outline: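 Purified linked NS2B-NS3 protease (NS2B hydrophilic domain joined to NS3 protease by flexible linker), 25 nM in 10 mM Tris-HCl pH 8.0, 0.01% Tween 20. Compounds titrated, 15 min preincubation at room temperature; 1.5 microM Rhodamine110 substrate, FITC fluorescence change over 15 min.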

[15] = test system: Zika virus NS2B-NS3 protease (unlinked complex); assay: Primary screen GU Rhodamine qHTS for Zika virus inhibitors: Unlinked NS2B-NS3 protease assay (AID 1347159); further: nearly all actives have a fitted effect of over 60% in size; further: potency means the concentration at half of the fitted maximal effect; on activity change, negative = inhibition: on the % scale 0 is the no-effect control and ±100 the full control effect
Outline: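 Noncovalent NS2B hydrophilic domain–NS3 protease domain complex (25 nM) preincubated 15 min at room temperature with compounds (up to 114 microM) in 10 mM Tris-HCl pH 8.0, 0.01% Tween 20; 1.5 microM Rhodamine110 substrate added, fluorescence change over 15 min fitted to Hill equation.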

Furin (Homo sapiens) = Furin (Homo sapiens) (UniProt P09958); assay: Furin counterscreen qHTS for Zika virus inhibitors (AID 1347149); further: nearly all actives have a fitted effect of over 70% in size; further: potency means the concentration at half of the fitted maximal effect;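 on activity change, negative = inhibition: purified recombinant full-length human furin enzyme at 5 nM; fluorescence gain from furin cutting a BOC-RVRR-AMC peptide substrate over 15 min; top concentration of the series differs between compounds; plate controls were no-inhibitor control for no effect and no-enzyme control for full effect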
Sequence of Furin (Homo sapiens) (P09958 whole entry, looked up): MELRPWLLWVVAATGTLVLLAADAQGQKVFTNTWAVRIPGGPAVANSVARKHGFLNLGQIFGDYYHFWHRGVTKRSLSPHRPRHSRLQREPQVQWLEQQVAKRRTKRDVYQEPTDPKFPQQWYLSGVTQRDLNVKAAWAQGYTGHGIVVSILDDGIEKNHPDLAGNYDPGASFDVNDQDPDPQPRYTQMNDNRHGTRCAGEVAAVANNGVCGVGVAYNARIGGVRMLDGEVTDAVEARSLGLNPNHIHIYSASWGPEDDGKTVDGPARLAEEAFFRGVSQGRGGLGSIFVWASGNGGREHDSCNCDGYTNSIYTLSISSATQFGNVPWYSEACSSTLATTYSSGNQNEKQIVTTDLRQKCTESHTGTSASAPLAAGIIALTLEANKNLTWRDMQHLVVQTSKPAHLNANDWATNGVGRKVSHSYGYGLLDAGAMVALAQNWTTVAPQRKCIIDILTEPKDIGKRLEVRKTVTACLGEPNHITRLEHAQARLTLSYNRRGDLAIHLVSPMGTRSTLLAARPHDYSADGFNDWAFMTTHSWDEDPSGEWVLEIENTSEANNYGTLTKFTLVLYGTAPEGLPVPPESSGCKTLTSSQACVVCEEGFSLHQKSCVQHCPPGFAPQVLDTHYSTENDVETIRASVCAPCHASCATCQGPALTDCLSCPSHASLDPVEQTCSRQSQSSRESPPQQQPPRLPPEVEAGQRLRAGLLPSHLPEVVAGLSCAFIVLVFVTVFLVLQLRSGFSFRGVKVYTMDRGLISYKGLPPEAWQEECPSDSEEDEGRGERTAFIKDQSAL
Outline: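 Fluorogenic cleavage of BOC-RVRR-AMC (2 microM final, Km ~15 µM) was monitored (ex 340, em 450 nm) at 37C after 15 min RT preincubation of 5 nM furin with compounds in HEPES pH 7.0 buffer with CaCl2 and Triton X-100. Percent inhibition was fitted to a 4-parameter Hill curve.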

[16] = test system: Zika virus NS2B-NS3 protease (linked construct); assay: Confirmatory screen NINDS AMC qHTS for Zika virus inhibitors (AID 1347152);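 further: AMC fluorescence gain from cleaved Bz-Nle-KRR-AMC substrate over 15 min; top concentration of the series differs between compounds; 0% = no-inhibitor control and -100% = no-enzyme control; nearly all actives have a fitted effect of over 70% in size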
Outline: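 In this dose-response qHTS, AMC release from 10 microM Bz-Nle-KRR-AMC by 1 nM linked protease is measured over 15 minutes (about 20% conversion) at pH 8.0. Percent inhibition is fitted to a 4-parameter Hill curve.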

[17] = test system: Zika virus NS2B-NS3 protease (unlinked complex); assay: Confirmatory screen GU AMC qHTS for Zika virus inhibitors (AID 1347153)
Outline: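 Noncovalent NS2B hydrophilic domain/NS3 protease complex (25 nM) in 10 mM Tris-HCl pH 8.0, 0.01% Tween 20 was preincubated 15 min at room temperature with compounds. Then 10 µM AMC substrate (Km 18.3 µM) was added; fluorescence was read over 15 min and fitted to a 4-parameter Hill equation.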

NCCCC(N)(C(=O)O)C(F)F (stereo not drawn)
inactive: Potency [1] | Potency [2] | Potency [3] | Potency [4] | Potency [5] | Potency [6] | Potency [7] | Potency [8] | Potency [9] | Potency [10] | Potency [11] | Potency [12]

Cc1cn[nH]c1
inactive: Potency [1] | Potency [13] | Potency [2] | Potency [3] | Potency [4] | Potency [5] | Potency [6] | Potency [7] | Potency [8] | Potency [9] | Potency [11] | Potency [12]

Cc1c(CN2CCN(C(=O)C(C)C)CC2)sc2c(N3CCOCC3)nc(-c3cnc(N)nc3)nc12
inactive: Potency [12]
active: Potency [1] 0.737 µM | Potency [13] 0.737 µM | Potency [2] 0.737 µM | Potency [3] 0.414 µM | Potency [4] 2.08 µM | Potency [5] 0.827 µM | Potency [6] 0.928 µM | Potency [7] 0.928 µM | Potency [8] 1.04 µM | Potency [9] 1.05 µM

Cc1c(C)c2c(c(C)c1O)CCC(C)(COc1ccc(CC3SC(=O)NC3=O)cc1)O2 (stereo not drawn)
inactive: Potency [1] | Potency [13] | Potency [3] | Potency [4] | Potency [6] | Potency [7] | Potency [9] | Potency [12]

Oc1cccc(-c2nc(N3CCOCC3)c3oc4ncccc4c3n2)c1
active: Potency [1] 0.851 µM | Potency [13] 0.427 µM | Potency [3] 0.522 µM | Potency [5] 1.7 µM | Potency [7] 0.38 µM | Potency [8] 3.02 µM | Potency [9] 4.18 µM

CCCS(=O)(=O)Nc1ccc(F)c(C(=O)c2c[nH]c3ncc(-c4ccc(Cl)cc4)cc23)c1F
active: Potency [13] 18.5 µM | Potency [2] 23.3 µM | Potency [3] 13.1 µM
inactive: Potency [4] | Potency [9] | Potency [12] | Potency [14]

Nc1nc2[nH]cc(CCc3ccc(C(=O)N[C@@H](CCC(=O)O)C(=O)O)cc3)c2c(=O)[nH]1
inactive: Potency [2] | Potency [3] | Potency [4] | Potency [5] | Potency [6] | Potency [8] | Potency [9] | Potency [12]
active: Potency [13] 0.465 µM

COc1cc2nccc(Oc3ccc(NC(=O)NC4CC4)c(Cl)c3)c2cc1C(N)=O
active: Potency [13] 14.7 µM | Potency [3] 5.85 µM | Potency [5] 14.7 µM
inactive: Potency [6] | Potency [9] | Potency [12] | Potency [14]

C#Cc1cccc(Nc2ncnc3cc(OCCOC)c(OCCOC)cc23)c1
active: Potency [1] 5.85 µM | Potency [13] 14.7 µM | Potency [3] 9.27 µM
inactive: Potency [4] | Potency [5] | Potency [7] | Potency [9] | Potency [12] | Potency [15] | Potency [14]

CCC(C)(C)C(=O)O[C@H]1C[C@@H](C)C=C2C=C[C@H](C)[C@H](CC[C@@H]3C[C@@H](O)CC(=O)O3)[C@H]21
inactive: Potency [12]
active: Potency [13] 16.5 µM | Potency [2] 10.4 µM | Potency [6] 16.5 µM | Potency [7] 2.33 µM | Potency [9] 5.26 µM

O=C(NOC[C@H](O)CO)c1ccc(F)c(F)c1Nc1ccc(I)cc1F
active: Potency [2] 1.31 µM | Potency [15] 22.4 µM
inactive: Potency [13] | Potency [4] | Potency [5] | Potency [6] | Potency [7] | Potency [8] | Potency [12]

CS(=O)(=O)c1ccc(C(=O)Nc2ccc(Cl)c(-c3ccccn3)c2)c(Cl)c1
inactive: Potency [1] | Potency [2] | Potency [4] | Potency [5] | Potency [6] | Potency [8] | Potency [9] | Potency [15] | Potency [14]
active: Potency [13] 4.65 µM

Cc1oncc1C(=O)Nc1ccc(C(F)(F)F)cc1
inactive: Potency [1] | Potency [2] | Potency [3] | Potency [5] | Potency [6] | Potency [7] | Potency [8] | Potency [9] | Potency [10] | Potency [11] | Potency [12]

CCN(CC)CCCC(C)Nc1ccnc2cc(Cl)ccc12 (stereo not drawn)
inactive: Potency [1] | Potency [13] | Potency [2] | Potency [3] | Potency [4] | Potency [5] | Potency [6] | Potency [7] | Potency [8] | Potency [9] | Potency [10] | Potency (Furin (Homo sapiens)) | Potency [16] | Potency [17] | Potency [12] | activity change, negative = inhibition [15] 52.4% [at 19.1 µM] | outcome [14] inactive [at 10.7 µM]
active: Potency [11] 15 µM

COCC(=O)NCC=Cc1ccc2ncnc(Nc3ccc(Oc4ccc(C)nc4)c(C)c3)c2c1
inactive: Potency [4]
active: Potency [1] 24 µM | Potency [13] 26.9 µM | Potency [3] 18.5 µM | Potency [6] 2.93 µM | Potency [8] 42.7 µM | Potency (Furin (Homo sapiens)) 30.3 µM

CC(C=CC1=C(C)CCCC1(C)C)=CC=CC(C)=CC(=O)O
inactive: Potency [1] | Potency [2] | Potency [4] | Potency [5] | Potency [6] | Potency [8] | Potency [9] | Potency [12]
active: Potency [13] 16.5 µM

CCOc1ccn(-c2ccc(F)cc2)c(=O)c1C(=O)Nc1ccc(Oc2ccnc(N)c2Cl)c(F)c1
inactive: Potency [2] | Potency [4] | Potency [6] | Potency [9] | Potency [12] | Potency [15] | Potency [14]
active: Potency [13] 7.37 µM

Nc1nc2c(ncn2COCCO)c(=O)[nH]1
inactive: Potency [13] | Potency [2] | Potency [3] | Potency [4] | Potency [5] | Potency [6] | Potency [7] | Potency [8] | Potency [9] | Potency [10] | Potency [11] | Potency [12]

Source: PubChem BioAssay (NCATS)
